According to PubChem BioAssay AID1159580 (chemical genetic matrix, 2015):
The campaign covered roughly 5,500 compounds. About 2,000 (36%) were called active. Roughly 18% stayed inconclusive and do not appear here. Rule as the data show it: active = normalized growth mostly below about 0.91 (no sharp cut-off); inconclusive = no clear call, values can overlap the other calls; inactive = mostly above about 0.92. This is one part of the list.

Test: chemical genetic growth profiling, strain panel (AID 1159580);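 also: tested at 20 µM; growth read once vehicle control cultures reached saturation at 30 °C; 1 = growth at the plate median or of vehicle wells; lower values mean less growth of the strain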
Conditions: growth OD
[1] = S. cerevisiae deletion strains, locus YMR307W, strain GAS1, active compounds read low
[2] = S. cerevisiae deletion strains, locus YNL322C, strain KRE1, active compounds read low
[3] = S. cerevisiae deletion strains, locus YPL241C, strain CIN2, active compounds read low

Measured: normalized growth

CCCCC/C=C\CC(O)/C=C/c1cccc(CC(O)CCCCO)n1 (stereo unspecified)
inactive: S. cerevisiae deletion strains, locus YAL013W, strain DEP1, active compounds read low 1.03 | S. cerevisiae deletion strains, locus YAL040C, strain CLN3, active compounds read low 0.995 | S. cerevisiae deletion strains, locus YCL061C, strain MRC1 (second series), active compounds read low 0.996 | S. cerevisiae deletion strains, locus YDR150W, strain NUM1, active compounds read low 1 | S. cerevisiae deletion strains, locus YDR363W, strain ESC2, active compounds read low 1.01 | S. cerevisiae deletion strains, locus YER002W, strain NOP16, active compounds read low 0.982 | [1] 1.01 | S. cerevisiae deletion strains, locus YNL153C, strain GIM3, active compounds read low 1 | S. cerevisiae deletion strains, locus YNL175C, strain NOP13, active compounds read low 0.985 | S. cerevisiae deletion strains, locus YNL197C, strain WHI3, active compounds read low 0.974 | S. cerevisiae deletion strains, locus YNL224C, strain SQS1, active compounds read low 0.975 | [2] 1.01 | S. cerevisiae deletion strains, locus YOR083W, strain WHI5 (second series), active compounds read low 0.991 | [3] 0.995

COC(=O)c1cc(OC)c(=O)c2c(OC)c(OC)ccc2c1
inactive: S. cerevisiae deletion strains, locus YBR021W, strain FUR4, active compounds read low 1.02 | S. cerevisiae deletion strains, locus YBR229C, strain ROT2, active compounds read low 1.01 | S. cerevisiae deletion strains, locus YCL029C, strain bik1, active compounds read low 0.969 | S. cerevisiae deletion strains, locus YDL035C, strain GPR1, active compounds read low 1.03 | S. cerevisiae deletion strains, locus YDL074C, strain BRE1, active compounds read low 1.08 | S. cerevisiae deletion strains, locus YDL101C, strain DUN1, active compounds read low 1.01 | S. cerevisiae deletion strains, locus YDL134C, strain PPH21, active compounds read low 1.04 | S. cerevisiae deletion strains, locus YDL185W, strain tfp1, active compounds read low 0.998 | S. cerevisiae deletion strains, locus YDL192W, strain arf1, active compounds read low 0.971 | S. cerevisiae deletion strains, locus YDR101C, strain arx1, active compounds read low 0.975 | S. cerevisiae deletion strains, locus YDR162C, strain NBP2, active compounds read low 1.01 | S. cerevisiae deletion strains, locus YDR318W, strain mcm21, active compounds read low 0.969 | S. cerevisiae deletion strains, locus YDR388W, active compounds read low 0.986 | S. cerevisiae deletion strains, locus YDR502C, strain sam2, active compounds read low 0.99 | S. cerevisiae deletion strains, locus YER110C, active compounds read low 1.01 | S. cerevisiae deletion strains, locus YER155C, strain BEM2, active compounds read low 1.01 | S. cerevisiae deletion strains, locus YER167W, strain BCK2, active compounds read low 1 | S. cerevisiae deletion strains, locus YGL078C, strain dbp3, active compounds read low 0.995 | S. cerevisiae deletion strains, locus YGL086W, strain mad1, active compounds read low 0.984 | S. cerevisiae deletion strains, locus YGL248W, strain PDE1, active compounds read low 1.02 | S. cerevisiae deletion strains, locus YGR078C, strain PAC10, active compounds read low 1.01 | S. cerevisiae deletion strains, locus YGR135W, strain pre9, active compounds read low 0.985 | S. cerevisiae deletion strains, locus YGR229C, strain SMI1, active compounds read low 1.06 | S. cerevisiae deletion strains, locus YHR079C, strain IRE1 (second series), active compounds read low 1 | S. cerevisiae deletion strains, locus YHR094C, strain hxt1, active compounds read low 0.972 | S. cerevisiae deletion strains, locus YHR129C, strain ARP1, active compounds read low 1.02 | S. cerevisiae deletion strains, locus YHR200W, strain rpn10, active compounds read low 0.985 | S. cerevisiae deletion strains, locus YIL066C, strain RNR3, active compounds read low 1.02 | S. cerevisiae deletion strains, locus YIL073C, strain SPO22, active compounds read low 0.951 | S. cerevisiae deletion strains, locus YIL125W, strain kgd1, active compounds read low 0.978 | S. cerevisiae deletion strains, locus YIR030C, strain dcg1, active compounds read low 0.986 | S. cerevisiae deletion strains, locus YJL095W, strain BCK1, active compounds read low 1.04 | S. cerevisiae deletion strains, locus YJL134W, strain LCB3, active compounds read low 1 | S. cerevisiae deletion strains, locus YJL168C, strain set2, active compounds read low 0.972 | S. cerevisiae deletion strains, locus YJL187C, strain SWE1 (second series), active compounds read low 1.02 | S. cerevisiae deletion strains, locus YKL009W, strain mrt4, active compounds read low 0.977 | S. cerevisiae deletion strains, locus YKL068W, active compounds read low 0.999 | S. cerevisiae deletion strains, locus YKL085W, strain MDH1 (second series), active compounds read low 0.971 | S. cerevisiae deletion strains, locus YKL085W, strain MDH1, active compounds read low 0.971 | S. cerevisiae deletion strains, locus YKR001C, strain vps1, active compounds read low 0.966 | S. cerevisiae deletion strains, locus YLR039C, strain RIC1, active compounds read low 1.03 | S. cerevisiae deletion strains, locus YLR058C, strain SHM2, active compounds read low 1.03 | S. cerevisiae deletion strains, locus YLR102C, strain apc9, active compounds read low 0.959 | S. cerevisiae deletion strains, locus YLR268W, strain sec22, active compounds read low 0.981 | S. cerevisiae deletion strains, locus YLR330W, strain CHS5, active compounds read low 1.02 | S. cerevisiae deletion strains, locus YLR371W, strain rom2, active compounds read low 0.977 | S. cerevisiae deletion strains, locus YLR418C, strain cdc73, active compounds read low 1.07 | S. cerevisiae deletion strains, locus YML016C, strain PPZ1, active compounds read low 1 | S. cerevisiae deletion strains, locus YML032C, strain rad52, active compounds read low 0.996 | S. cerevisiae deletion strains, locus YML124C, strain tub3, active compounds read low 0.967 | S. cerevisiae deletion strains, locus YMR078C, strain ctf18, active compounds read low 0.976 | S. cerevisiae deletion strains, locus YMR223W, strain ubp8, active compounds read low 1 | [1] 1.01 | S. cerevisiae deletion strains, locus YNL067W, strain RPL9B, active compounds read low 0.998 | S. cerevisiae deletion strains, locus YNL233W, strain BNI4, active compounds read low 1.03 | S. cerevisiae deletion strains, locus YNL250W, strain rad50, active compounds read low 1.05 | S. cerevisiae deletion strains, locus YNL271C, strain bni1, active compounds read low 0.981 | S. cerevisiae deletion strains, locus YNL298W, strain CLA4, active compounds read low 0.984 | S. cerevisiae deletion strains, locus YNL307C, strain MCK1, active compounds read low 0.952 | [2] 1 | S. cerevisiae deletion strains, locus YNR052C, strain pop2, active compounds read low 0.981 | S. cerevisiae deletion strains, locus YOL006C, strain TOP1, active compounds read low 1.21 | S. cerevisiae deletion strains, locus YOL012C, strain htz1 0.895 | S. cerevisiae deletion strains, locus YOL147C, strain pex11, active compounds read low 0.993 | S. cerevisiae deletion strains, locus YOR061W, strain CKA2, active compounds read low 1 | S. cerevisiae deletion strains, locus YOR069W, strain VPS5, active compounds read low 1 | S. cerevisiae deletion strains, locus YOR136W, strain idh2, active compounds read low 0.977 | S. cerevisiae deletion strains, locus YOR144C, strain elg1, active compounds read low 0.987 | S. cerevisiae deletion strains, locus YOR184W, strain ser1, active compounds read low 0.935 | S. cerevisiae deletion strains, locus YOR316C, strain cot1, active compounds read low 0.985 | [3] 1 | S. cerevisiae deletion strains, locus YPR119W, strain clb2, active compounds read low 0.969 | S. cerevisiae deletion strains, locus YPR141C, strain kar3, active compounds read low 0.982 | S. cerevisiae deletion strains, locus YPR163C, strain tif3, active compounds read low 0.977 | S. cerevisiae deletion strains, locus YPR167C, strain met16, active compounds read low 0.967 | S. cerevisiae deletion strains, strain wtn01, active compounds read low 0.994 | S. cerevisiae strains, strain wild type, active compounds read low 1.02
